Most compounds without a hit are left out; they make up all but 12% or so of the library.
JMJD2A Tudor: inhibitors of human JMJD2A Tudor domain; Potency, µM (series often up to 114 µM), actives largely listed as inhibitors; AID 504339; 4.4% of 390,000 active; AlphaScreen JMJD2A-Tudor / H3K4me3 peptide binding; O75164; further: nearly all actives have a fitted effect of over 50% in size
PI5P4Ka inh: PI5P4K alpha (human) kinase inhibition; P48426; PI5P4Kalpha enzyme, ADP-Glo luminescence, 60 min; active compounds read low; max response, %; 1.2% of 330,000 active; active means max response of -50% or lower; inconclusive means between -30% and -50%; inactive means -30% or higher; further: value at the top dose of about 77 µM
Target sequence (P48426 whole entry, looked up): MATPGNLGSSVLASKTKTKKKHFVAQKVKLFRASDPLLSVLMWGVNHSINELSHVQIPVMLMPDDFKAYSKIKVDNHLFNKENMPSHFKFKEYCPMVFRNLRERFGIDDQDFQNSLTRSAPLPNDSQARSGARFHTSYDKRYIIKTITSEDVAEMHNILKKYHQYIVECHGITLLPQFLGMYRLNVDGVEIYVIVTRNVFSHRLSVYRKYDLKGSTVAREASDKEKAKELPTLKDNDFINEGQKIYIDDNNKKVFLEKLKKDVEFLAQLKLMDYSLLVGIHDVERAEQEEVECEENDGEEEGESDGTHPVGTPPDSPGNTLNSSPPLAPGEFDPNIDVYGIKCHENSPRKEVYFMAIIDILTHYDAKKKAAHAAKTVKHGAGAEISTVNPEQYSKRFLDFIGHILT
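Quantitative HTS of the MLSMR library against PI5P4Kalpha with substrate. ATP added last at 5 microM final; room temperature, 60 minutes. Remaining ATP depleted, ADP converted and read as luminescence.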
PLK1 PBD inh: blocks phosphopeptide binding to human PLK1 polo-box domain | P53350 | Plk1 PBD binding of FITC phosphopeptide, fluorescence polarization | Potency, µM, usual class: inhibitors | 2.8% of 360,000 active | AID 720504; further: series mostly up to about 57 µM; nearly all actives have a fitted effect of over 65% in size
HP1b binding inh: HP1-beta chromodomain-methylated histone interaction inhibition; Potency, µM (highest dose often 114 µM), actives largely listed as inhibitors; AlphaScreen HP1-beta / biotin-H3K9me3 peptide binding; 0.56% of 390,000 active; further: nearly all actives have a fitted effect of over 70% in size
Target sequence (P83916 whole entry, looked up): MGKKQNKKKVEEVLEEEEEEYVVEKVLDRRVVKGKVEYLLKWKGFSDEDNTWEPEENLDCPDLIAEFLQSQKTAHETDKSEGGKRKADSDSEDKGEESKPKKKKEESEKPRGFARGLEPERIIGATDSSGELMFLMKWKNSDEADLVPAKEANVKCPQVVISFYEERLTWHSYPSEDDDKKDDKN
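HP1-beta protein (50 nM final) preincubated 30 min at room temperature with biotinylated H3(1-18)K9me3 peptide (50 nM) in PBS pH 7.4, 0.01% Tween-20, then compound added for 30 min. AlphaScreen streptavidin donor/nickel chelate acceptor beads (10 ug/mL final), 30 min dark, luminescence read.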
G9a block: inhibitors of human histone lysine methyltransferase G9a | Q96KQ7 | G9a H3K9 monomethylation, AlphaScreen, 2 h | 8.8% of 350,000 active | AID 504332 | Potency, µM (series often up to 102 µM), usual class: inhibitors; further: nearly all actives have a fitted effect of over 75% in size
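Using a bead-based AlphaScreen, monomethylated H3K9 product from 2 h room-temperature reactions (G9a 20 nM, peptide 500 nM, SAM 20 uM) was detected with 0.5 ug/mL rabbit anti-H3K9me1 antibody.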
BAZ2B inh: blocks human BAZ2B. Potency, µM (series often up to 114 µM), most hits filed as inhibitors. AlphaScreen BAZ2B-H3K14Ac peptide displacement. 4.4% of 360,000 active. Q9UIF8; further: nearly all actives have a fitted effect of over 60% in size
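Compounds, titrated to a top concentration of 110 uM, were incubated 30 min at room temperature with preformed BAZ2B/acetyl-K14 H3 peptide complex (50 nM each). Proximity signal was measured by AlphaScreen after 20 min with beads.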
A number is an active result; - = inactive; ? = inconclusive; . = no result shown; [ ] = dose if it differs, or a comment. Unless noted, the call rests on the fitted dose curve; in most records, active means well fitted curve in the direction sought with a large enough effect; inconclusive means small, poorly fitted or top-dose-only effect, or another doubt; inactive means no such curve, though single readings can be large; an effect the other way counts as inactive or inconclusive.

SMILES	JMJD2A Tudor	PI5P4Ka inh	PLK1 PBD inh	HP1b binding inh	G9a block	BAZ2B inh
FC(F)(F)c1cccc(N2CCN(c3ccc4nnc(-c5ccccc5)n4n3)CC2)c1	-	.	-	-	-	-
CCOc1ccc(N(CC(=O)O)S(=O)(=O)c2cccnc2)cc1	-	-	-	-	79µM	-
CN(C(=O)CSc1ncnc2sccc12)c1c(N)n(Cc2ccccc2)c(=O)[nH]c1=O	-	-	-	-	-	-
COc1ccc(CNC(=O)CCCN2C(=O)c3cccnc3Oc3ccc(Cl)cc32)cc1	-	.	.	-	-	-
COc1ccc2c(c1OC)C(=O)OC2Nc1nc(-c2ccc(-c3ccccc3)cc2)cs1 (stereo not drawn)	?	-	27µM	?	40µM	?
Nc1c(C(=O)NCCc2ccccc2)sc2nc(N3CCOCC3)c3c(c12)CCCC3	-	-	-	-	15.8µM	-
Cc1cccc(C)c1-n1c(C)cc(/C=N/NC(N)=S)c1C	50µM	-	-	-	50µM	45µM
COc1cccc(C(=O)NCc2n[nH]c(=S)n2-c2cccc(C)c2)c1	18µM	.	-	-	?	-
Cc1ccc2[nH]c3ccccc3c(=O)c2c1	-	-	-	-	-	-
COc1cc(C)ccc1OCCn1c(-c2ccc(Cl)cc2)nc2ccccc2c1=O	-	.	.	-	-	-
Cn1c(=O)[nH]c(=O)c2c1nc1n2CCN1c1ccccc1	-	.	.	-	-	-
O=C(N/N=C/c1cc(Br)cc([N+](=O)[O-])c1O)c1ccc(NC(=O)c2ccc(F)cc2)cc1	32µM	-	?	?	35µM	13µM
COC(=O)c1ccc(NC(=O)CCc2c(C)nn(-c3ccc(N4CCOCC4)nn3)c2C)cc1	-	.	.	-	-	-
O=C(NC(=S)Nc1cccc(C(F)(F)F)c1)c1ccc2nonc2c1	?	-	-	?	45µM	?
O=C(/C=C/c1ccccc1)NC(NC(=S)Nc1ccc(Cl)cc1)C(Cl)(Cl)Cl (stereo not drawn)	-	-	27µM	-	-	-
COc1ccc2cc(S(=O)(=O)c3ccccc3F)c(=O)oc2c1	-	.	.	-	-	-
COCc1nc2c([nH]1)c(=O)n(C)c(=O)n2CC(C)C	-	-	-	-	-	-
CCCc1cc(C(=O)Cc2ccc(F)cc2)c(O)cc1O	-[11.4 µM]	-	-	-	-[12.7 µM]	-
Cn1c(=O)c2[nH]c(Cc3ccsc3)nc2n(C)c1=O	?	-	-	-	.	.
Fc1ccc(F)c(CN2CCN(c3ncccn3)CC2)c1	-	.	-	-	-	-
COc1cccc(NC(=S)NNC(=O)C(C)n2nc(C)c([N+](=O)[O-])c2C)c1 (stereo not drawn)	-	.	?	-	40µM	-
CCCCn1c(N)c(N(CCOC)C(=O)c2ccc(-c3ccc(Cl)cc3)o2)c(=O)[nH]c1=O	-	-	?	-	11µM	?
CC1=CC(C)(C)N2C(=O)C3(NCCc4c3[nH]c3ccccc43)c3cc(C)cc1c32 (stereo not drawn)	-[11.4 µM]	-	-	-	?	56µM
CN(C)CCCn1c2c(c(SCC(=O)Nc3cccc4ccccc34)nc1=O)CCCC2	-	-	-	-	40µM	-
O=c1[nH]nc(N=Nc2c(O)[nH]c3ccc(F)cc23)c(=O)[nH]1	-[11.4 µM]	-	-	-	.	.
SMILES	JMJD2A Tudor	PI5P4Ka inh	PLK1 PBD inh	HP1b binding inh	G9a block	BAZ2B inh
CNNC(=S)Nc1cccc(C(F)(F)F)c1	-	-	-	-	-	-
Cc1ccc(/C=N/n2c(C)nc3ccccc3c2=O)o1	-	-	-	-	-	-
Cc1cc(C)cc(OCCn2ccnc2)c1	-	-	-	-	-	-
Cc1cc(NC(=O)CSc2nnc(C3COc4ccccc4O3)o2)no1 (stereo not drawn)	-	-	-	-	?	50µM
Cc1c(Cl)cccc1NC(=O)CCNC(=O)N1CC(=O)Nc2ccccc21	-	-	27µM	-	-	-
CCOC(=O)C1CCN(C(=O)CCc2nnc3ccc(N4CCC(C)CC4)nn23)CC1	?	-	24µM	?	-	-
COc1nc(Nc2cccc(C(F)(F)F)c2)nc(OC)n1	-	-	-	-	-	-
COCCCn1c(SCC(=O)Nc2oc(C)c3c(C)n[nH]c(=O)c23)nc2ccccc2c1=O	-	-	-	-	50µM	-
COc1ccc(CN2CCNC(=O)C2CC(=O)O)c(OC)c1 (stereo not drawn)	-	-	-	-	14µM	-
Oc1ccc2ccccc2c1CNn1cnnc1	-	.	-	-	11µM	-
COc1ccc(-c2cc(C(=O)Oc3ccccc3)c3cc(C)ccc3n2)cc1	-	.	.	-	-	-
COCC(C)n1c(C)cc(C(=O)Cn2nc(C(=O)O)c3ccccc3c2=O)c1C (stereo not drawn)	-	-	-	-	45µM	-
COc1cc(OC)c(NC2(c3ccccc3)C(=O)c3ccccc3C2=O)cc1Cl	20µM	.	.	?	13µM	22µM
COc1ccc(C(=O)N/N=C(\N)c2cc3ccccc3oc2=O)cc1	-	-	-	-	-	-
N=c1c(C(=O)NC2CCCCC2)cc2c(=O)n3ccccc3nc2n1CCc1ccccc1	-	-	-	-	-	-
CCCSCCCNC(=O)c1ccc2nc(Cc3ccccc3)oc2c1	-	.	.	-	-	-
COC(=O)C[C@@H]1C[C@@H]2c3cc(NC(=O)NC4CCCCC4)ccc3O[C@@H]2[C@H](CO)O1	.	-	-	.	.	.
CCOC(=O)C1=C(C#N)C(C(=O)OCC)c2ncccc21 (stereo not drawn)	.	?	3.4µM	.	.	.
O=C(Nc1ccc(S(=O)(=O)N2CCOCC2)cc1)c1ccc2c(c1)S(=O)(=O)c1ccccc1C2=O	-	-	-	-	-[12.7 µM]	-
CCc1ccc(NC(=S)N(Cc2ccc(Cl)cc2)Cc2ccc(C(=O)O)cc2)cc1	-	-	24µM	-	-	-
CCOc1ccccc1-n1nnnc1SCC(=O)OC	-	-	-	-	-	-
Cc1nc(NC(=O)c2ccccc2)sc1-c1csc(Nc2cccc(F)c2)n1	.	.	.	.	44.7µM	?
CCN(CC)Cc1c(O)ccc2c1O/C(=C\C=C\c1ccccc1)C2=O	-[11.4 µM]	-	-	-	?	-
Nc1nc(SCC(=O)NCCO)nc2sc3c(c12)CCCC3	-[11.4 µM]	-	24µM	-	-	-
Cc1ccccc1-c1cc(C(=O)Nc2sc(C(=O)OC(C)C)c(C)c2C#N)c2ccccc2n1	56.2µM	-	10.6µM	?	44.7µM	-
CC(=O)c1c(C)oc2c1cc(NS(=O)(=O)c1ccc(Cl)c(C)c1)c1ccccc12	-	.	.	-	-	-
CC(NC(=O)CN1C(=O)COc2ccc(Cl)cc21)c1ccccc1 (stereo not drawn)	-	.	.	-	-	-
CN(C)S(=O)(=O)c1cc(NC(=O)c2ccc(-n3ccnc3)c([N+](=O)[O-])c2)ccc1Cl	-	-	-	-	45µM	-

Screens deposited in PubChem BioAssay by National Center for Advancing Translational Sciences (NCATS).
